# Data from PMC12701074.
# Experiments:
# [1] = molecular target: Histone H2B type 1-L (UniProt Q99880); assay: cross-linking mass spectrometry
# [2] = molecular target: DNA topoisomerase 1 (UniProt P11387); assay: cross-link between two proteins; cross-linking mass spectrometry
# [3] = molecular target: Large ribosomal subunit protein eL36 (UniProt Q9Y3U8); assay: as above
# [4] = molecular target: Probable ATP-dependent RNA helicase DDX5 (UniProt P17844); assay: as above
# [5] = molecular target: Small ribosomal subunit protein uS17 (UniProt P62280); assay: as above
# [6] = molecular target: Histone H2B type 1-B (UniProt P33778); assay: as above
# [7] = molecular target: Histone H4 (UniProt P62805); assay: as above
# [8] = molecular target: Large ribosomal subunit protein eL24 (UniProt P83731); assay: as above
# [9] = molecular target: Large ribosomal subunit protein uL18 (UniProt P46777); assay: as above
# [10] = molecular target: Large ribosomal subunit protein uL2 (UniProt P62917); assay: as above
# [11] = molecular target: Small ribosomal subunit protein uS12 (UniProt P62266); assay: as above
# [12] = molecular target: Peptidyl-prolyl cis-trans isomerase A-like 4A (UniProt Q9Y536); assay: as above
# [13] = molecular target: Small ribosomal subunit protein eS6 (UniProt P62753); assay: as above
# [14] = molecular target: Small ribosomal subunit protein uS9 (UniProt P62249); assay: as above
# Peptidyl-prolyl cis-trans isomerase A-like 4A, sequence (Q9Y536 whole entry): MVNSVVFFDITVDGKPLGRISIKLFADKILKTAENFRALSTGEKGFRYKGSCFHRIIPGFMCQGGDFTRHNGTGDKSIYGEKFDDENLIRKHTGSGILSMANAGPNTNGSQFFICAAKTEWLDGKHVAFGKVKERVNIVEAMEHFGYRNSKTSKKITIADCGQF
# DNA topoisomerase 1, sequence (P11387 whole entry): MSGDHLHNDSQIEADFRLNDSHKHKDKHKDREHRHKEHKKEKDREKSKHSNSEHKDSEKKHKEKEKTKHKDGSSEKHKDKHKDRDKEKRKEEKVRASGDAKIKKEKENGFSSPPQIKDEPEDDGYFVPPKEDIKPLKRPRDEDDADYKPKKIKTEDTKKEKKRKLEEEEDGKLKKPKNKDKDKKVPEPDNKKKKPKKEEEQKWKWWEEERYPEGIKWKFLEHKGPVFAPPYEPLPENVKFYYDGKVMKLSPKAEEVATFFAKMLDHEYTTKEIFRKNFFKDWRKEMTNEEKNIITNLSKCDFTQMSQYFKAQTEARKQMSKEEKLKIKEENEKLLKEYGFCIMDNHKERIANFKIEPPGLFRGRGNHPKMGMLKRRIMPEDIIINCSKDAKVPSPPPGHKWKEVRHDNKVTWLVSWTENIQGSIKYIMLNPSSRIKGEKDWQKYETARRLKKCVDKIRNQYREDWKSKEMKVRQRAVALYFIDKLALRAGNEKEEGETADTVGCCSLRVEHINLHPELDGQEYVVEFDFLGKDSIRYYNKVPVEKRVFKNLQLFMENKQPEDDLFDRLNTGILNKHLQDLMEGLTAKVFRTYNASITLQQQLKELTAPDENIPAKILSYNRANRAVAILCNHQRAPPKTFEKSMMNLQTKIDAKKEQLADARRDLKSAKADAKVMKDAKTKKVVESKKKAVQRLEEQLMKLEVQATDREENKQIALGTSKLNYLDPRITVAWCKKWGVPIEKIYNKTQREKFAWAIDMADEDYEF
# Probable ATP-dependent RNA helicase DDX5, sequence (P17844 whole entry): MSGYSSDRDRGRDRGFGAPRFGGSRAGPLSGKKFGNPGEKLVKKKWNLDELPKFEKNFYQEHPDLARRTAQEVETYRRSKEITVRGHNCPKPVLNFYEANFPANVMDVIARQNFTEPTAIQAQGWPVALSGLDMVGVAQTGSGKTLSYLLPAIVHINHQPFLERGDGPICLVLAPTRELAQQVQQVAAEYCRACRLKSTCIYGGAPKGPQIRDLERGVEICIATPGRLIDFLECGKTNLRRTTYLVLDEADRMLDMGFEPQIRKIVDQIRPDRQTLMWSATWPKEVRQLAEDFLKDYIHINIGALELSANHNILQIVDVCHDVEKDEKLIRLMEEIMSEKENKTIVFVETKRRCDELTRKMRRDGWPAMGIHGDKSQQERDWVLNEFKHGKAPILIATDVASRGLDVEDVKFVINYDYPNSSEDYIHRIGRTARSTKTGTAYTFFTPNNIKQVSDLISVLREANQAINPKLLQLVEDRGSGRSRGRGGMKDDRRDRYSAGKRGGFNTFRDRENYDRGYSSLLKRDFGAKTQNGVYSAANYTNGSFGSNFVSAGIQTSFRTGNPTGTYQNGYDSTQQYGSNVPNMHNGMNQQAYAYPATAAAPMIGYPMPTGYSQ
substance,measurement,setting,value
"Actin, cytoplasmic 1, P60709",listed as a hit,[1],yes
"Histone H1.4, P10412",listed as a hit,[2],yes
same,listed as a hit,[3],yes
same,listed as a hit,[4],yes
same,listed as a hit,[5],yes
"Large ribosomal subunit protein uL22, P18621",listed as a hit,[6],yes
"Large ribosomal subunit protein eL33, P18077",listed as a hit,[6],yes
"Small ribosomal subunit protein uS5, P15880",listed as a hit,[7],yes
"Small ribosomal subunit protein eS1, P61247",listed as a hit,[7],yes
"Histone H4, P62805",listed as a hit,[8],yes
"Histone H2B type 1-B, P33778",listed as a hit,[9],yes
same,listed as a hit,[10],yes
same,listed as a hit,[11],yes
"Histone H2B type 1-C/E/F/G/I, P62807",listed as a hit,[12],yes
"Large ribosomal subunit protein uL4, P36578",listed as a hit,[13],yes
"Large ribosomal subunit protein eL27, P61353",listed as a hit,[14],yes
